Among the data in PubChem BioAssay are outcome values, retold here.

Potency and affinity values are given separately. Records with an inconclusive call do not appear. Where a call stands in place of a potency, no number is given. The source made the active and inactive calls. The rule behind the calls is not given here.

The experiment can be described thus: IGROV1 cell killing – plate reader, dry powder samples, PAX8 inhibitor project, dose response (AID 743043).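 Note: more negative means fewer viable cells or more cytotoxicity.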 Particulars: IGROV1 ovarian cancer cell cytotoxicity; series mostly up to 35 µM.
On to `C[C@@H]1CCCCO[C@H](CN(C)C(=O)Nc2ccc(C(F)(F)F)cc2)[C@H](C)CN([C@@H](C)CO)C(=O)c2cc(NS(=O)(=O)c3ccc(Cl)cc3)ccc2O1`, for which the outcome was inactive.
As to `C[C@H](O)C#Cc1cnc2c(c1)C(=O)N([C@H](C)CO)C[C@H](C)[C@H](CN(C)Cc1ccc(-c3ccccc3)cc1)O2`, the call was inactive.
To `Cc1ccc(S(=O)(=O)N(C)C[C@@H]2Oc3cc(C#Cc4ccncc4)ccc3S(=O)(=O)N([C@@H](C)CO)C[C@H]2C)cc1` belongs “inactive”; to `O=C(C[C@@H]1C[C@H]2c3cc(NC(=O)C4CCOCC4)ccc3O[C@H]2[C@H](CO)O1)NCc1ccc(Oc2ccccc2)cc1`, “inactive”; to `C[C@@H]1CCCCO[C@@H](CN(C)Cc2ccc(C(F)(F)F)cc2)[C@H](C)CN([C@H](C)CO)C(=O)c2cc(NS(=O)(=O)c3ccc(Cl)cc3)ccc2O1`, “inactive”.
To `Cc1ccc(S(=O)(=O)N(C)C[C@H]2OCCCC[C@@H](C)Oc3ccc(NS(=O)(=O)c4ccc(F)cc4)cc3C(=O)N([C@@H](C)CO)C[C@H]2C)cc1` belongs “inactive”.
To `C[C@@H]1CCCCO[C@H](CN(C)C(=O)Cc2ccccc2)[C@H](C)CN([C@@H](C)CO)C(=O)c2cc(NC(=O)Nc3ccc(C(F)(F)F)cc3)ccc2O1` belongs “inactive”.
For the compound `Cc1ccc(S(=O)(=O)Nc2ccc3c(c2)C(=O)N([C@H](C)CO)C[C@H](C)[C@H](CN(C)C(=O)c2ccccc2)OCCCC[C@H](C)O3)cc1`, the outcome was inactive.
Regarding `COc1ccc(S(=O)(=O)Nc2ccc3c(c2)CC(=O)N([C@H](C)CO)C[C@H](C)[C@@H](CN(C)Cc2ccc(-c4ccccc4)cc2)O3)cc1`, the compound was called inactive.
